In all, about 330,000 compounds went through this assay and about 2,800 (0.85%) were called active.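 The calls were made as follows: active = mean inhibition across replicates of 60% or more, whatever share of single replicates reaches that level; inconclusive = some that reach 60%, reason not given; inactive = mean inhibition across replicates below 60%.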 Shown is part of a subset that was picked to be rich in actives.
Experiment: inhibitors of MITF-dependent TRPM1 promoter reporter, primary screen, cell-based, SK-MEL-5, single point, luciferase (AID 488899)
Details: SK-MEL-5 TRPM1 promoter luciferase, 24 h; at 12.5 µM; active compounds read high

SMILES	inhibition
CC(C)(C)OC(=O)C[C@H]1C/C=C\C[C@@H](CC(=O)N[C@H](CO)Cc2ccccc2)C(=O)NC[C@@H](c2ccccc2)OC1=O	4.03% (inactive)
CC(C)C(C(=O)NC1CCCCC1)N(CC1CCCO1)C(=O)CNS(=O)(=O)c1ccc(F)cc1 (configuration not stated)	10.3% (inactive)
CCN(CC)S(=O)(=O)c1ccc(NC(=O)c2cnc(C)cn2)cc1	10.2% (inactive)
CN(c1ccc2nc3ccccc3c(=O)n2n1)C1CCCCC1	84.7% (active)
COc1ccc(C2NCCCC2c2ccccc2)cc1 (configuration not stated)	14.7% (inactive)
Cn1cc(S(=O)(=O)N2CCN(c3ccc(F)cc3)CC2)c(=O)n(C)c1=O	1.94% (inactive)
CCOC(=O)c1ccc(NC(=O)c2c(N)n(C)c(=O)[nH]c2=O)cc1	-48.3% (inactive)
COc1cc(CCC(=O)N2CCN(c3ccccc3Cl)CC2)cc(OC)c1OC	7.49% (inactive)
Cc1cccc(NC(=O)c2nnn(-c3cccc(C(F)(F)F)c3)c2N)c1	-39.6% (inactive)
Cc1cc2oc3ccc(NCCC4CCCN4C)cc3c(=O)c2cc1C (configuration not stated)	82.2% (active)
NC(=O)C1(N2CCCCC2)CCN(C(=O)c2ccc(C#Cc3ccccc3)o2)CC1	10.7% (inactive)
CC(=O)c1ccc(N2CCN(C(=O)CCNC(=O)Cn3ccc4ccccc4c3=O)CC2)cc1	0.055% (inactive)
CCOC(=O)C1(Cc2ccccc2C)CCCN(S(C)(=O)=O)C1 (configuration not stated)	0.048% (inactive)
Cc1cc(F)ccc1NC(=S)NCCc1ccccc1	7.66% (inactive)
CNC[C@H](CC1CCCCC1)NC[C@H](NCCC1CCCC1)[C@H](C)O	78.2% (active)
O=C(N/N=C\c1ccc(Br)cc1)c1ccc(Cn2cccn2)o1	-24.2% (inactive)
COc1ccccc1NC(=O)CCC(=O)N1CC(C)Oc2ccc(C)cc21 (configuration not stated)	-0.622% (inactive)
COCCN1C(=O)C(=O)/C(=C(/O)c2ccc(S(=O)(=O)N3CCOCC3)cc2)C1c1ccc(O)c(OC)c1 (configuration not stated)	-1.49% (inactive)
COc1ccc(NC(=O)COC(=O)c2ccncc2)c(OC)c1	-6.34% (inactive)

SMILES	inhibition
C/C(=N\OCC(=O)O)c1ccc(Cl)cc1	-2.61% (inactive)
CC[C@]12c3[nH]c4ccc(Cl)cc4c3CCN1C(=O)[C@@H](CC(=O)NCCCOC)C[C@@H]2C(=O)N1CCN(C(=O)c2ccco2)CC1	-7.5% (inactive)
CC12CN3CCN(CC(C3)/C1=N\NC(=O)c1ccccc1N)C2	9.43% (inactive)
COc1ccc2ccccc2c1/C=N/NC(=O)c1cc(C)[nH]n1	-14.1% (inactive)
COC(=O)C(C)Oc1ccc2c(c1)O/C(=C\c1cccc(Br)c1)C2=O (configuration not stated)	-3.21% (inactive)
CC(=O)c1cccc(NC(=O)C2CCN(C(=O)c3ccccc3Cl)CC2)c1	28.4% (inactive)
Cc1ccc(CN(CC(=O)NCC2CCCO2)S(=O)(=O)c2ccc(C)cc2)cc1 (configuration not stated)	-1.73% (inactive)
COc1ccc(-c2cc(=O)oc3cc(OC(C)C(=O)Nc4ccc(CN5CCOCC5)cc4)ccc23)cc1 (configuration not stated)	-4.64% (inactive)
Cc1ccc(S(=O)(=O)N(Cc2cccc([N+](=O)[O-])c2)C(=O)N2CCN(C)CC2)cc1	4.92% (inactive)
O=C(c1ccc2nc(N3CCOCC3)sc2c1)N1CCN(c2ccc(Cl)cc2)CC1	4.87% (inactive)
O=C(CCc1ccccc1Cl)Nc1ccc(S(=O)(=O)Nc2nccs2)cc1	12.4% (inactive)
Cc1c(NC(=O)Nc2ccccc2Cl)sc(=S)n1C	-9.97% (inactive)
CCOc1ccc(NC(=S)N2CCC(N(C)CC3CCCO3)CC2)cc1 (configuration not stated)	-2.52% (inactive)
Cc1nnc(N/N=C/c2ccccn2)[nH]c1=O	79.6% (active)
CCCCOc1ccc(C(=O)NN2CCN(C)CC2)cc1	-7.2% (inactive)
Cn1c(NC(=O)c2ccccc2)nc2ccccc21	-26.1% (inactive)
Cn1c(=O)c2c(nc(SCCNS(=O)(=O)c3ccccc3)n2C)n(C)c1=O	-8.94% (inactive)
CCCOc1ccc(C(=O)CCC(=O)OC(C)C(=O)Nc2ccc(NC(C)=O)cc2)cc1 (configuration not stated)	-26% (inactive)
O=C(CNCc1ccc(Cl)cc1)Nc1cccc(C(=O)O)c1	2.1% (inactive)

SMILES	inhibition
Cc1ccccc1-c1n[nH]c(=S)n1/N=C/c1ccc(-c2ccccc2Br)o1	10.7% (inactive)
CCCCNC(=O)C(C)N(CCN(C)C)C(=O)CCCN1C(=O)NC(c2ccc(Cl)cc2)C(C(=O)OCc2ccccc2)=C1C (configuration not stated)	91.1% (active)
Cc1ccc(NC(=O)CN2CCCCC2)c2c1CC(C)(C)O2	-7.61% (inactive)
C[C@@H]1C[C@@H]2O[C@H]2/C=C\C=C\C(=O)Cc2c(Cl)c(O)cc(O)c2C(=O)O1	71.8% (active)
CC1(C)C(=O)C2(CCCCC2)C(=O)OC1c1cccs1 (configuration not stated)	4.16% (inactive)
Cc1cc(=O)oc2cc(OCC(=O)N3CCN(c4ccc(F)cc4)CC3)c(Cl)cc12	-0.292% (inactive)
CCOC(=O)/C(=C\c1ccc([N+](=O)[O-])cc1)C(=O)c1cc(C(C)=O)c(Nc2ccccc2)s1	100% (active)
CCN1C(=O)N[C@@H](c2ccccc2)C(C(=O)OC)=C1C	-9.9% (inactive)
CC(C)c1ccc(S(=O)(=O)N2CCN(C(=O)CN3C(=O)NC(C)(c4ccccc4)C3=O)CC2)cc1 (configuration not stated)	-4.8% (inactive)
O=C(NNC(=O)c1ccc2ccccc2c1)c1ccc(Cl)cc1	10.1% (inactive)
COc1ccc(OCCNS(=O)(=O)Cc2ccccc2)cc1	0.0862% (inactive)
CS(=O)(=O)c1ccc2nnn(OCC(=O)Nc3cccc(C#N)c3)c2c1	10.8% (inactive)
CC(C)(c1ccccc1)c1ccc(OCCN)cc1	-6.11% (inactive)
O=C(c1ccc2c(c1)N(Cc1ccc(F)cc1)C(=O)c1ccccc1S2(=O)=O)N1CCN(c2ccccn2)CC1	7.75% (inactive)
CCCC/C(C)=N/NC(=O)NC1CCCCC1	4.57% (inactive)
O=c1oc(/C=C/c2ccccc2)nc2ccccc12	-14.4% (inactive)
COc1ccc(/C=C/C2=CC(C)(C)NC(=S)N2)c(OC)c1	10.5% (inactive)
CC1CCCN(C(=O)CN2C(=O)c3ccccc3S2(=O)=O)C1 (configuration not stated)	11.4% (inactive)
COc1cc(OC)cc(C(=O)N[C@H](C(=O)Nc2nc3ccccc3[nH]2)C(C)C)c1	71% (active)

Source: PubChem BioAssay AID488899 (Broad Institute, 2010)
